Compound activity from PubChem.
TDP1 block: TDP1 (human) enzyme inhibition; Q9NUW8; recombinant TDP1, AlphaScreen DNA substrate cleavage; Potency, µM (highest dose often 130 µM), most hits filed as inhibitors; 0.28% of 350,000 active; AID 485290; further: nearly all actives have a fitted effect of over 40% in size
Target sequence (Q9NUW8 whole entry, looked up): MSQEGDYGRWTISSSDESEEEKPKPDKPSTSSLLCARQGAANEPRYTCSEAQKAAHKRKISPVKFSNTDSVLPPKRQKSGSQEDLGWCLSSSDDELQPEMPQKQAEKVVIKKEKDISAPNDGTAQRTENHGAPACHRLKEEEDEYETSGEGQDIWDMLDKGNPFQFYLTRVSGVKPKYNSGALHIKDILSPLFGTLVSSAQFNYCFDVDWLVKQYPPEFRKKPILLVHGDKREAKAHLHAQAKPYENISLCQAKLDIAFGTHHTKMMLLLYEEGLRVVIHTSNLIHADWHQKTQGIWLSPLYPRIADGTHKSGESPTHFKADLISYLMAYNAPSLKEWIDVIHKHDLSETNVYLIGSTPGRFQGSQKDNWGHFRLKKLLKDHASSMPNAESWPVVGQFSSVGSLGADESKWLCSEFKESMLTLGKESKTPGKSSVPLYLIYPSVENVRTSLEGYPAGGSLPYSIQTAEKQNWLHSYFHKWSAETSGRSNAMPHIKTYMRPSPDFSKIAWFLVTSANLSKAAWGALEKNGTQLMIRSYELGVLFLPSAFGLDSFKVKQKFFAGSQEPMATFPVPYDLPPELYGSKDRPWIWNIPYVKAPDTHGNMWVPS
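Recombinant human Tdp1 (E. coli-expressed, 1 nM final) preincubated with compounds 15 min at room temperature, then 5'-biotin/3'-phosphotyrosine-FITC DNA substrate (15 nM final) added for 5 min. AlphaScreen beads (10 ug/ml final) added 10 min; cleavage lowers signal.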
Gal4-VP16 FLuc: Gal4-VP16 reporter inhibition counter-screen; Drosophila S2 Gal4-VP16 UAS-luciferase, luminescence, 20 h; Potency, µM (doses to about 53.6 µM), most hits filed as inhibitors; 3.5% of 310,000 active; AID 2546;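 further: Gal4-VP16 expression switched on by copper sulfate through the metallothionein promoter; nearly all actives have a fitted effect of over 50% in size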
DT40 TDP1 no CPT: qHTS for Inhibitors of human tyrosyl-DNA phosphodiesterase 1 (TDP1): qHTS in cells in absence of CPT; DT40 Tdp1-/- hTDP1 cells, no CPT, ATP luminescence, 48 h; Potency, µM (top dose mostly 46.2 µM), actives largely listed as inhibitors; 15% of 420,000 active; AID 686978, 2013; further: nearly all actives have a fitted effect of over 55% in size
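Camptothecin absent (DMSO only). Human TDP1-complemented DT40 knockout cells, 400 cells/well, 37 °C for minimum 48 hr; ATP measured via CellTiter-Glo, 30 min dark incubation, luminescence.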
RORg inh: inhibitors of mouse ROR gamma transcriptional activity; P51450; Drosophila S2 Gal4-RORgamma UAS-luciferase reporter, 20 h; Potency, µM (highest dose often 53.6 µM), hits mostly inhibitors; 5.4% of 310,000 active; AID 2551; further: nearly all actives have a fitted effect of over 60% in size
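A Gal4/UAS one-hybrid system in insect cells: metallothionein-promoter Gal4–ROR gamma fusion plus Photinus luciferase reporter. Copper sulfate 700 uM final, 20 hr ambient incubation, luminescent detection after 10 min with reagent.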
DT40 TDP1 CPT: DT40-hTDP1 cell growth loss with CPT | chicken DT40 Tdp1-/-;hTDP1 cells + 20 nM CPT, ATP luminescence, 48 h | Potency, µM (doses to about 46.2 µM), most hits filed as inhibitors | 12% of 420,000 active; further: nearly all actives have a fitted effect of over 55% in size
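Cell growth measured by CellTiter-Glo luminescence after a minimum 48 h, 37 C compound exposure with 20 nM CPT in Tdp1-knockout DT40 cells stably expressing hTDP1, seeded 400/well; qHTS titration format.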
Hits are given with their value; i = inactive; ? = inconclusive; nt = no result given; [ ] = dose if it differs, or a comment. Most compounds without a hit are left out; they make up all but 19% or so of the library. The call rests on the fitted dose curve; in most records, active means well fitted curve in the direction sought with a large enough effect; inconclusive means small, poorly fitted or top-dose-only effect, or another doubt; inactive means no such curve, though single readings can be large; an effect the other way counts as inactive or inconclusive.

SMILES	TDP1 block	Gal4-VP16 FLuc	DT40 TDP1 no CPT	RORg inh	DT40 TDP1 CPT
CCOC(=O)c1c(C)[nH]c(C(=O)Nc2cc(OCC)c(N3CCOCC3)cc2OCC)c1C	i	nt	?	nt	?
Cc1[nH]c(=O)c(C#N)cc1-c1csc(-c2ccccc2)n1	nt	i	i	i	i
CN1C(=O)c2ccccc2Sc2ccc(NC(=O)NCc3ccccc3Br)cc21	i	nt	20.6µM	nt	16.4µM
CN(CC(=O)Nc1c(Cl)cccc1Cl)C(=O)c1ccc(-n2cncn2)c([N+](=O)[O-])c1	i	nt	i	nt	i
CC(C)CCn1c2ccccc2c2cc(CC(N)=O)ccc21	i	i	23µM	i	?
Cc1noc(C)c1NC(=O)Nc1ccc2c(c1)C(=O)N([C@H](C)CO)C[C@H](C)[C@@H](CN(C)C(=O)Nc1ccc3c(c1)OCO3)O2	i	nt	i	nt	i
Cc1cccc(NC(=O)CCNS(=O)(=O)c2ccc3c(c2)CCN3C(=O)C2CC2)c1	i	nt	21µM	nt	18µM
Cc1ccc(Cl)cc1NC(=O)CNCC(c1ccccc1)N(C)C (stereo not given)	nt	i	i	i	i
COC(=O)C1=CN(c2ccc(Oc3ccccc3)cc2)C(N)=C(C#N)C1c1ccccc1 (stereo not given)	nt	nt	15µM	nt	?
O=C(COc1ccc(S(=O)(=O)NC2CCCCC2)cc1Cl)NCc1ccc2c(c1)OCO2	i	i	?	i	?
CC(C)C[C@@H]1NC(=O)[C@H](Cc2ccccc2)N(C)C(=O)[C@H](C)NC(=O)c2ccccc2NC(=O)[C@H](Cc2ccc(O)cc2)N(C)C1=O	nt	i	15µM	i	16µM
O=C(COC(=O)c1cccc(F)c1)NC1CC1	i	i	i	i	i
Cc1ccc2nc(Nc3ccc(C)c(Cl)c3)c3nncn3c2c1	nt	i	?	i	?
CCOC(=O)C1(CCOc2ccccc2)CCN(CC2CC2)CC1	nt	i	i	i	i
CCOC(=O)c1oc2nc(CC(C)C)c3c(c2c1N)CCC3	i	i	15µM	i	?
CCOc1ccccc1C1NC(=O)NC(C)=C1C(=O)OC1CCCC1C (stereo not given)	i	i	?	i	i
Cc1cc(S(=O)(=O)C(CNC(=O)c2ccc(F)c(F)c2)c2cccs2)ccc1F (stereo not given)	i	nt	i	nt	i
Cc1ccc(NC(=O)COC(=O)CCc2ccccc2)cc1S(=O)(=O)N1CCOCC1	i	nt	i	nt	i
CCn1c(=O)c2cc(C(=O)NCCc3ccc(OC)c(OC)c3)sc2c2ccccc21	i	nt	7.31µM	nt	8.2µM
O=C(NC(=S)Nc1ccccc1F)C1CCCCC1	i	7.9µM	nt	8.9µM	nt
CC(C)SCc1nc2ccccc2[nH]1	i	?	i	i	i
Cc1cccc(NS(=O)(=O)c2ccc3[nH]c(=O)cc(C(=O)OC(C)C(=O)Nc4ccc([N+](=O)[O-])cc4)c3c2)c1 (stereo not given)	i	i	?	i	i
Cc1ccc(S(=O)(=O)N2CCOCC2)cc1NC(=O)CN1C(=O)NC(C)(c2ccc(Cl)cc2Cl)C1=O (stereo not given)	i	nt	?	nt	i
Cc1c(C(N)=O)sc2ncn(CC(=O)NCCc3ccccc3)c(=O)c12	i	i	i	i	i
CCOc1ccc(-c2c(=O)n(OCC)c3ccccc3[n+]2[O-])cc1	nt	i	i	i	i
SMILES	TDP1 block	Gal4-VP16 FLuc	DT40 TDP1 no CPT	RORg inh	DT40 TDP1 CPT
CCOC(=O)N1CCN(C(=O)c2ccc(C#CC3(O)CCCCC3)cc2)CC1	i	i	?	i	i
CCN(CC)C(=S)Nc1ccc(C(=O)OC)cc1	i	i	i	i	i
O=[N+]([O-])c1ccc(CSc2ccc(S(=O)(=O)N3CCCCCC3)cn2)cc1	i	nt	16µM	nt	23µM
COC(=O)C1=CN(c2ccc3c(c2)OCO3)C(N)=C(C#N)C1c1ccccc1 (stereo not given)	nt	nt	5.8µM	nt	5.2µM
COc1ccccc1NC(=O)c1ccccc1NS(=O)(=O)N1CCCC1	i	i	i	i	i
O=C(CCl)NN1C(=O)NC(c2ccccc2)(c2ccccc2)C1=O	i	i	21µM	i	?
COc1ccc(OC)c(C(c2nnnn2Cc2ccco2)N2CCN(C)CC2)c1 (stereo not given)	i	i	i	i	i
O=C(CCCn1c(=S)[nH]c2ccccc2c1=O)N1CCCCC1	i	?	?	?	i
CC(=O)CCc1ccc(OCC(O)CNCCOc2ccc(C)cc2)cc1 (stereo not given)	i	i	i	i	i
C(=C\c1c[nH]c2ccccc12)/c1ccnc2ccccc12	nt	nt	20µM	nt	?
CC1CCN(S(=O)(=O)c2ccc3c(c2)N(CC(=O)N2CCN(c4ccccc4)CC2)C(=O)CO3)CC1	i	nt	nt	nt	nt
Cc1ccc(NC(=O)Cc2ccsc2)cc1S(=O)(=O)N1CCOCC1	i	nt	i	nt	i
COc1ccccc1CC(=O)Nc1ccc(-c2noc(COc3cccc(C)c3C)n2)cc1	i	i	13µM	i	18.4µM
O=C(NCc1ccco1)C1Cc2ccccc2CN1S(=O)(=O)c1ccccc1F (stereo not given)	nt	nt	?	nt	18µM
COc1cccc(/C=N/NC(=O)CNC(=O)CCc2ccccc2)c1O	i	i	?	?	?
Cc1ccccc1C(=O)NC(=S)N(CCO)Cc1ccccc1	nt	2.8µM	i	2µM	i
CCOC(=O)C1(CCOc2ccccc2)CCN(Cc2cccc(OC)c2OC)CC1	nt	i	21µM	i	?
COc1ccc(-c2cc(C(C)=O)c(C)n2CCC(=O)Nc2cc(C)ccc2OC)cc1	i	nt	18µM	nt	16µM
CN(C)S(=O)(=O)c1ccc(C(=O)OCC(=O)NCc2ccco2)cc1	59.7µM	i	i	i	i
C[C@@H](C(=O)O)c1ccc(N2Cc3ccccc3C2=O)cc1	i	2µM	nt	1.1µM	nt
CCn1c(O)c(C=C2N=c3ccccc3=N2)sc1=S	i	i	i	i	i
O=[N+]([O-])c1cc2ncccc2c2ncccc12	nt	nt	4.61µM	nt	6.51µM
CCCc1nc2ccccc2n2c(-c3cccc(C)c3)c3c(=O)n(C)c(=O)n(C)c3c12	i	nt	8.2µM	nt	?
O=C(/C(=C/c1ccccc1)c1ccccc1)N1CCCCC1	i	i	?	i	?
O=C(CSc1nc2ccccc2c(=O)[nH]1)Nc1ccc([N+](=O)[O-])cc1	i	nt	?	nt	?
NC(=O)C(F)(F)C12OC3C4C5CC(C6C5C3C61)C42 (stereo not given)	i	i	i	i	i
CC(C)C(=O)NC(Nc1cc(C(F)(F)F)ccc1Cl)C(Cl)(Cl)Cl (stereo not given)	i	i	26µM	i	?
CSc1nnc(-c2ccc(Br)s2)n1C	i	i	i	i	i
